The values below come from ChEMBL document CHEMBL5724796, “Tm Shift (DSF) assay results for EUbOPEN Chemogenomics Library” (2024).

Common to all, as to conditions: Compound concentration 20.0 uM
For experiment [1], the target named is Tyrosine-protein kinase ABL1 (Homo sapiens) (UniProt P00519).
Experiment [2] deals with Bromodomain-containing protein 4 (Homo sapiens) (UniProt O60885).
In experiment [3] the target is Cyclin-dependent kinase 2 (Homo sapiens) (UniProt P24941).
For experiment [4], the target named is Casein kinase I isoform delta (Homo sapiens) (UniProt P48730).
Experiment [5] has as its target Glycogen synthase kinase-3 beta (Homo sapiens) (UniProt P49841).
The target in experiment [6] is Mitogen-activated protein kinase 1 (Homo sapiens) (UniProt P28482).
The target in experiment [7] is T1, Aurora kinase A (Homo sapiens) (UniProt O14965).
T1 sequence (whole entry): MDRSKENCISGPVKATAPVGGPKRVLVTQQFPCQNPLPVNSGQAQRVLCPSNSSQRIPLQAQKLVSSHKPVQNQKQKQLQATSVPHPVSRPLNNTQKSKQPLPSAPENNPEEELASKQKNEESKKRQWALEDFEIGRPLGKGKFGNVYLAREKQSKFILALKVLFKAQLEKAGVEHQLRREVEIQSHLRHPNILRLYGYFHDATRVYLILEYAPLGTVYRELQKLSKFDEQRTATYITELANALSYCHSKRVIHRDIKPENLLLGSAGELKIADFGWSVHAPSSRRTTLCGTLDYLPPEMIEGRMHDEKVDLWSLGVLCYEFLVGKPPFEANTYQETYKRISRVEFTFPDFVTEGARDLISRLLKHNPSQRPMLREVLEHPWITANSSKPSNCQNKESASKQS

In experiment [8] the target is T2, Transcription intermediary factor 1-alpha (Homo sapiens) (UniProt O15164).
T2 sequence (whole entry): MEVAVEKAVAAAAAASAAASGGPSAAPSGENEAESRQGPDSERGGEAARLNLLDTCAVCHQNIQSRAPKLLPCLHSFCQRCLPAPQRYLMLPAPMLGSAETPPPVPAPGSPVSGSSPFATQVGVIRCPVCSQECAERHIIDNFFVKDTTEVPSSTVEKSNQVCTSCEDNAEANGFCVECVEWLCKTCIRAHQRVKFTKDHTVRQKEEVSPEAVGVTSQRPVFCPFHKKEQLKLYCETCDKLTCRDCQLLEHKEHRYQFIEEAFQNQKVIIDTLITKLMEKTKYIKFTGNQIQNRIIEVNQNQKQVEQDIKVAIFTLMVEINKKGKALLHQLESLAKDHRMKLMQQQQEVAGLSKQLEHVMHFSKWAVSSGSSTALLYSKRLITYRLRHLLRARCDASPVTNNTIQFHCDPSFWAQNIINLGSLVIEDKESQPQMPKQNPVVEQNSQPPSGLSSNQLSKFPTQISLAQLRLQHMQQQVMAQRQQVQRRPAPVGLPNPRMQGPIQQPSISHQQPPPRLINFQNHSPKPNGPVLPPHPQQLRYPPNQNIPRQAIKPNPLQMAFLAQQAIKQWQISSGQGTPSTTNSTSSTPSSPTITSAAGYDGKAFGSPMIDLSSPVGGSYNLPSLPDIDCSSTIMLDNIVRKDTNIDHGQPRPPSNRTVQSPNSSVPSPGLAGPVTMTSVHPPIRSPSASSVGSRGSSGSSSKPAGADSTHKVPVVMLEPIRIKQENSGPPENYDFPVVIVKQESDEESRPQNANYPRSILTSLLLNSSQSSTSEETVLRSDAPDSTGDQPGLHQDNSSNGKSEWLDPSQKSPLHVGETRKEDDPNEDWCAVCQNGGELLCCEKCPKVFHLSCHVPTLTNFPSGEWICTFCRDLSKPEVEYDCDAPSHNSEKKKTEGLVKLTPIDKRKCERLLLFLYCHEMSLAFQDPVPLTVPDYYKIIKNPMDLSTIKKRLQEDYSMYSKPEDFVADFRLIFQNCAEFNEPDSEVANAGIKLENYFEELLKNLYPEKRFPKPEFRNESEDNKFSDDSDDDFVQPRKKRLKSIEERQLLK

Sequence of Tyrosine-protein kinase ABL1 (Homo sapiens) (P00519 whole entry): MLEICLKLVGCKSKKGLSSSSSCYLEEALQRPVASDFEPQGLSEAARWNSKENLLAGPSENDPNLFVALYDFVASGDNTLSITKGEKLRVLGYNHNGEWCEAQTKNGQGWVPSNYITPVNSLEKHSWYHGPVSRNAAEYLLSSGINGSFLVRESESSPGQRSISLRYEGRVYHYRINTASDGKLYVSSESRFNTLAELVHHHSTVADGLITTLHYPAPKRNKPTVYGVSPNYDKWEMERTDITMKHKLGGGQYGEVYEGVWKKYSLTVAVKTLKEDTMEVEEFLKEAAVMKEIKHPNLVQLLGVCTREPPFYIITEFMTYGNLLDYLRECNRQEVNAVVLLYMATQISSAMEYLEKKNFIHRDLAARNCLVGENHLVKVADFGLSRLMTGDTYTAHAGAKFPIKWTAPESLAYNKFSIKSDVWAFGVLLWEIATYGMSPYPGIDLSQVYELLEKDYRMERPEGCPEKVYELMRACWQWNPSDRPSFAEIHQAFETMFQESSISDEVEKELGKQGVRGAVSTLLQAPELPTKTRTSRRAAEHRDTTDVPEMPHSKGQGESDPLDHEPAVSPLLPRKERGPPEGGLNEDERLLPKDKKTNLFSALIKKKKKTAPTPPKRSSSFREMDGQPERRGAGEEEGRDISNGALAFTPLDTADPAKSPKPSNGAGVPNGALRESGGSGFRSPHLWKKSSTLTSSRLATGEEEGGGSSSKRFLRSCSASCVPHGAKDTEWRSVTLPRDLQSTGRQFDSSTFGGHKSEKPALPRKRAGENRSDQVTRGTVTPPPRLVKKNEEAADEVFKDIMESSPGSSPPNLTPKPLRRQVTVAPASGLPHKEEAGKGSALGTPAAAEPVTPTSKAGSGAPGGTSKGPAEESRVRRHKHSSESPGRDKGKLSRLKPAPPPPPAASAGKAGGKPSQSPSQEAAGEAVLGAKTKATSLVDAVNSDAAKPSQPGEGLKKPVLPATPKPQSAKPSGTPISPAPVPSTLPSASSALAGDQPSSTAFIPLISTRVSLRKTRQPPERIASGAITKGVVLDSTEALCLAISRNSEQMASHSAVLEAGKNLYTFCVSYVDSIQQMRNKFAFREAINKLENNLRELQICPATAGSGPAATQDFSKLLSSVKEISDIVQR
Sequence of Casein kinase I isoform delta (Homo sapiens) (P48730 whole entry, looked up, canonical isoform): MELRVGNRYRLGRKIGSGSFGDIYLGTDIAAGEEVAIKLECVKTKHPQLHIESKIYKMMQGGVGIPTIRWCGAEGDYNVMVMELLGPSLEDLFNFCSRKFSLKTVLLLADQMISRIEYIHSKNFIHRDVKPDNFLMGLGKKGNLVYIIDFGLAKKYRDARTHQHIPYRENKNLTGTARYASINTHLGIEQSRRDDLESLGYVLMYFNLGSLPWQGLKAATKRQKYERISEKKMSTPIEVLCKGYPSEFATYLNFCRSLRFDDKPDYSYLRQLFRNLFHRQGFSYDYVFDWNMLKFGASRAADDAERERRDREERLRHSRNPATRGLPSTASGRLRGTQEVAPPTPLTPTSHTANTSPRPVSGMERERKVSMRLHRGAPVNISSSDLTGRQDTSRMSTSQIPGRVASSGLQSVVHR
Sequence of Glycogen synthase kinase-3 beta (Homo sapiens) (P49841 whole entry, looked up): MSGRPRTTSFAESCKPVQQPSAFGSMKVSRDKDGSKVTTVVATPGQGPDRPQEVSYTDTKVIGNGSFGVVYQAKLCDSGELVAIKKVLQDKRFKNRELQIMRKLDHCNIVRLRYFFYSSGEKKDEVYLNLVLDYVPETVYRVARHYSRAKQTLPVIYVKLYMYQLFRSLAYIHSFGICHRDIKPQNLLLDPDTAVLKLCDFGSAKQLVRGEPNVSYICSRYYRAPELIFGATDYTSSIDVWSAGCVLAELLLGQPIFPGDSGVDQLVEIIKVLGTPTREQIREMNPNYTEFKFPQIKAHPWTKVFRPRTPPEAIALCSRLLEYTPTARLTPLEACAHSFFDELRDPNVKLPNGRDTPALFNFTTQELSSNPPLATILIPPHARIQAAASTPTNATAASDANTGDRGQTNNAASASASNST
Sequence of Mitogen-activated protein kinase 1 (Homo sapiens) (P28482 whole entry): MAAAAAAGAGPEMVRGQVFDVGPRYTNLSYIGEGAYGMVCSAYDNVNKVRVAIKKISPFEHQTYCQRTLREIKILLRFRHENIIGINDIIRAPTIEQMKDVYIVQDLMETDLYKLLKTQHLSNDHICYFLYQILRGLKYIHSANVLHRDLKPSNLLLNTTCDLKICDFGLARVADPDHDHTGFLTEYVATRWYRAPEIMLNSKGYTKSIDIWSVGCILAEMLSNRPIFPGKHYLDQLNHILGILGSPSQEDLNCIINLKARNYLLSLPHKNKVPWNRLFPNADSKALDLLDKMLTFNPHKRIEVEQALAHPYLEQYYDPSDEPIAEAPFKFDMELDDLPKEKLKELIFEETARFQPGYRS

Take `Nc1nc(C(F)(F)F)nc2c1nnn2C[C@H]1CN(Cc2nccs2)CCO1`: the ΔTm in experiment [1] was 0.2 °C; in experiment [2] it was -2.15 °C; in experiment [3], 0.32 °C; in experiment [4], -0.15 °C; in experiment [5], -0.98 °C; in experiment [6], 0.32 °C. The ΔTm is -1.21 °C in experiment [7] and 0.71 °C in experiment [8].

Take `C/C=C1\NC(=O)[C@H]2CSSCC/C=C/[C@H](CC(=O)N[C@H](C(C)C)C(=O)N2)OC(=O)[C@H](C(C)C)NC1=O`: the ΔTm is -1.22 °C in experiment [1]; -2.72 °C in experiment [2]; -0.96 °C in experiment [3]; -0.77 °C in experiment [4]; -0.05 °C in experiment [5]; -6.13 °C in experiment [6]. Further, the ΔTm in experiment [7] was -0.48 °C; in experiment [8] it was 0.22 °C.

For the compound `O=C(O)CCNc1cc(N2CCc3ccccc3CC2)nc(-c2cccnc2)n1`, the ΔTm is 0.76 °C in experiment [1]; -1.28 °C in experiment [2]; 0.04 °C in experiment [3]; 0.2 °C in experiment [4]; -0.02 °C in experiment [5]; -0.29 °C in experiment [6]. Also, the ΔTm in experiment [7] was 2.29 °C; in experiment [8] it was -0.51 °C.

Take `CCNC(=O)/C=C/c1cccc(Br)c1`: the shift in melting temperature (ΔTm) in experiment [1] was 0.39 °C; in experiment [2], -0.78 °C; in experiment [3], 0.01 °C; in experiment [4], -0.27 °C; in experiment [5] it was -0.4 °C; in experiment [6], -0.04 °C. Also, the ΔTm in experiment [7] was -2.22 °C; in experiment [8], -0.12 °C.

On to `CC(=Cc1cc(C)ccc1C=C(C)C(=O)NC(=N)N)C(=O)N=C(N)N`, for which the ΔTm in experiment [1] was 0.75 °C; in experiment [2], -2.96 °C; in experiment [3], -0.11 °C; in experiment [4], 0 °C; in experiment [5] it was -0.1 °C; in experiment [6], 0.25 °C. Besides, the ΔTm in experiment [7] is -2.39 °C; in experiment [8] it was -3.05 °C.

Turning to `Cn1ncc2c(-c3c(-c4ccc(F)cn4)nn4c3COC(C)(C)C4)ccnc21`, the ΔTm in experiment [1] was 0.22 °C; in experiment [2], 0.28 °C; in experiment [3] it was -0.29 °C; in experiment [4] it was 1.41 °C; in experiment [5], -0.58 °C; in experiment [6], 0.32 °C. Further, the values for the ΔTm in experiment [7] and in experiment [8] were -1.67 °C and -1.33 °C, respectively.

Regarding `Cn1c(=O)cc(N2CCC[C@@H](N)C2)n(Cc2ccccc2C#N)c1=O`, the thermal shift (ΔTm) in experiment [1] is 0.31 °C; in experiment [2] it was 2.27 °C; in experiment [3], 1.07 °C; in experiment [4], -0.43 °C; in experiment [5], 0.02 °C; in experiment [6], 0.02 °C. In addition, the thermal shift (ΔTm) in experiment [7] was -1.58 °C; in experiment [8], 0.69 °C.

On to `N#Cc1ccc(-c2csc(NN=C3CCCC3)n2)cc1`, for which the shift in melting temperature (ΔTm) was 1.02 °C in experiment [1]; -1.71 °C in experiment [2]; -3.5 °C in experiment [3]; 0.34 °C in experiment [4]; -3.93 °C in experiment [5]; -0.09 °C in experiment [6]. Further, the values for the thermal shift (ΔTm) in experiment [7] and in experiment [8] were -0.22 °C and -1.63 °C, respectively.

`COCCOc1cc(CC2CCN(CCc3ccc4c(c3)C(=O)CCO4)CC2)ccc1Br`: the ΔTm is 0.83 °C in experiment [1]; -2.23 °C in experiment [2]; 0.15 °C in experiment [3]; -0.07 °C in experiment [4]; -0.17 °C in experiment [5]; 0.56 °C in experiment [6]. The shift in melting temperature (ΔTm) was -2.41 °C in experiment [7] and -0.98 °C in experiment [8].

As to `Oc1ccc(-c2c(-c3ccccc3)nn3c(C(F)(F)F)cc(C(F)(F)F)nc23)cc1`, the ΔTm in experiment [1] is 2.06 °C; in experiment [2] it was -1.27 °C; in experiment [3], 0.46 °C; in experiment [4], 0.39 °C; in experiment [5] it was -0.06 °C; in experiment [6] it was -0.2 °C. In addition, the results for the ΔTm in experiment [7] and in experiment [8] were -0.53 °C and -0.6 °C, respectively.

As for `N#Cc1ccc(Nc2cnccc2SCc2ccccc2C(=O)O)c2ccccc12`, the thermal shift (ΔTm) in experiment [1] was 0.28 °C; in experiment [2] it was 1.65 °C; in experiment [3], 0.57 °C; in experiment [4], -0.12 °C; in experiment [5], 0 °C; in experiment [6], 0.32 °C. In addition, the values for the ΔTm in experiment [7] and in experiment [8] were -0.47 °C and 1.31 °C, respectively.
